Legend:
Conditions in all cases: concentration: 1 μM, replicates: in singlicate; n = 1
INSRR = tested on: INSRR
INSR = tested on: INSR
IRAK1 = tested on: IRAK1
IRAK3 = tested on: IRAK3
IRAK4 = tested on: IRAK4
ITK = tested on: ITK
[1] = tested on: JAK1(JH1domain-catalytic)
[2] = tested on: JAK1(JH2domain-pseudokinase)
[3] = tested on: JAK2(JH1domain-catalytic)
[4] = tested on: JAK3(JH1domain-catalytic)
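Note: KINOMEscan kinase panel screen.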

Row | SMILES | %Inh (INSRR) [%] | %Inh (INSR) [%] | %Inh (IRAK1) [%] | %Inh (IRAK3) [%] | %Inh (IRAK4) [%] | %Inh (ITK) [%] | %Inh [1] [%] | %Inh [2] [%] | %Inh [3] [%] | %Inh [4] [%]
1 | O=C(CCO)NCCn1ccc2ncnc(Nc3ccc(Oc4cccc(C(F)(F)F)c4)c(Cl)c3)c21 | 0 | 0 | 0 | 0 | 0 | 0 | 0 | 36 | 0 | 0
2 | Cc1ccc(O)cc1Nc1cc(C(F)(F)F)nc2ccc(-c3ccncc3)cc12 [GW630823] | 0 | 0 | 0 | 56 | 0 | 19 | 0 | 0 | 0 | 0
3 | CC(=O)Nc1n[nH]c2ncc(-c3ccccc3)cc12 [SB-548492] | 12 | 0 | 0 | 25 | 0 | 0 | 0 | 87 | 15 | 0
4 | O=C(Nc1ccccc1F)NC1CCN(c2ccnc(Nc3ccc(F)cc3)n2)C1 (stereo not shown) [GSK1379722] | 0 | 0 | 34 | 14 | 14 | 12 | 12 | 0 | 8 | 0
5 | CC(C)(C)c1ccc(-n2cnc3c(N)ncnc32)cc1 [SKF-97263] | 6 | 21 | 0 | 7 | 0 | 6 | 7 | 82 | 24 | 0
6 | Cc1ccc(NC(=O)c2cccc(C#N)c2)cc1-c1ccc(C(=O)Nc2ccncc2)cc1 [GSK1398463] | 2 | 6 | 24 | 9 | 21 | 16 | 3 | 6 | 39 | 0
7 | O=C(Nc1n[nH]c2nc(-c3ccco3)c(Br)cc12)c1ccc(CN2CCCC2)cc1.O=C(O)[C@H](O)[C@@H](O)C(=O)O [SB-742352] | 0 | 0 | 0 | 0 | 0 | 3 | 0 | 1 | 0 | 0
8 | Fc1cccc(COc2ccc(Nc3ncnc4nn5ccccc5c34)cc2Cl)c1 [GW689066] | 0 | 8 | 8 | 0 | 0 | 3 | 2 | 0 | 0 | 0
9 | O=c1cc(N2CCOCC2)nc2n(Cc3cccc(Cl)c3)ccn12 [GSK2296823] | 0 | 0 | 60 | 32 | 16 | 19 | 0 | 0 | 10 | 0
10 | Cl.c1ccc(Cn2ncc3cc(Nc4ncnc5ccccc45)ccc32)cc1 [GW273749] | 0 | 3 | 0 | 0 | 9 | 0 | 8 | 0 | 11 | 0
11 | Nc1nc(-c2cccnc2)c(-c2ccnc3ccccc23)s1 [GW684083] | 0 | 2 | 42 | 16 | 1 | 15 | 6 | 0 | 0 | 0
12 | CS(=O)(=O)CCNCc1ccc(-c2ccc3ncnc(Nc4ccc(OCc5ccccc5)c(Cl)c4)c3c2)o1.Cl [GW574783] | 24 | 7 | 0 | 12 | 0 | 0 | 9 | 0 | 14 | 0
13 | Nc1n[nH]c2nnc(-c3ccccc3)cc12 [SB-517389] | 0 | 0 | 22 | 0 | 25 | 13 | 13 | 8 | 42 | 0
14 | Nc1nc(-c2ccccn2)c(-c2ccnc3ccccc23)s1 [GW548057] | 0 | 0 | 33 | 0 | 0 | 5 | 28 | 5 | 22 | 0
15 | CSc1ccc(NC2=C(c3ccccc3Cl)C(=O)NC2=O)cc1 [SB-342411] | 0 | 0 | 0 | 0 | 19 | 4 | 0 | 0 | 0 | 48
16 | CCC(CC)(CC)n1cnc2c(N)ncnc21 [SKF-97620] | 4 | 0 | 33 | 0 | 0 | 9 | 10 | 0 | 22 | 22

Row | SMILES | %Inh (INSRR) [%] | %Inh (INSR) [%] | %Inh (IRAK1) [%] | %Inh (IRAK3) [%] | %Inh (IRAK4) [%] | %Inh (ITK) [%] | %Inh [1] [%] | %Inh [2] [%] | %Inh [3] [%] | %Inh [4] [%]
17 | CC(C)N1CCC(n2cnc(-c3ccc(F)cc3)c2-c2ccnc(N)n2)CC1 [SB-223132] | 0 | 0 | 0 | 23 | 0 | 0 | 0 | 56 | 0 | 24
18 | CNc1nccc(-c2c(-c3ccc(F)cc3)ncn2CCCN2CCOCC2)n1 [SB-222516] | 0 | 0 | 6 | 10 | 9 | 4 | 0 | 0 | 8 | 0
19 | FC(F)(F)c1ccc(-c2nn3ncccc3c2-c2ccnc(Nc3cccc(C(F)(F)F)c3)n2)cc1 [GW828205] | 0 | 0 | 0 | 11 | 0 | 15 | 0 | 5 | 0 | 0
20 | O=C(NCCCN1CCCC1=O)c1cnc(NCc2cc(Cl)ccc2Cl)nc1NC1CCNCC1 | 13 | 0 | 37 | 0 | 2 | 0 | 1 | 4 | 33 | 0
21 | COc1cc2c(Nc3cccc(NC(=O)c4ccccc4)c3)ncnc2cc1OCCCN1CCOCC1 [GSK223810] | 7 | 10 | 0 | 41 | 0 | 9 | 0 | 0 | 4 | 0
22 | CCc1nc(-c2cccc(C)c2)c(-c2ccnc(NC(=O)c3ccccc3)c2)s1 | 0 | 29 | 14 | 1 | 6 | 16 | 22 | 3 | 19 | 8
23 | Nc1nc(-c2ccc3c(N)n[nH]c3c2)cc(N2CCC[C@@H](C(=O)Nc3ccccc3)C2)n1.O=C(O)C(F)(F)F.O=C(O)C(F)(F)F [GSK2288359] | 0 | 9 | 0 | 0 | 0 | 0 | 14 | 23 | 100 | 0
24 | Nc1nccc2scc(-c3ccc4c(c3)CCN4C(=O)Cc3cc(F)ccc3F)c12 [GSK2587663] | 0 | 0 | 17 | 10 | 7 | 18 | 14 | 0 | 0 | 0
25 | CCc1nc(-c2cccc(N(C)S(=O)(=O)c3ccccc3)c2)c(-c2ccnc(Nc3ccc(N4CCN(C(C)=O)CC4)nc3)n2)s1 [GSK1645895] | 0 | 20 | 11 | 0 | 13 | 0 | 15 | 21 | 0 | 0
26 | Nc1nc(-c2ccc3c(N)n[nH]c3c2)cc(N2CCCCC2)n1 [GSK2228768] | 0 | 1 | 0 | 0 | 9 | 18 | 0 | 0 | 0 | 0
27 | COc1ccc(Nc2nccc(N3CCC(NC(=O)c4cccc(NC(C)=O)c4)C3)n2)cc1 (stereo not shown) [GSK1379732] | 0 | 0 | 24 | 0 | 0 | 0 | 15 | 0 | 22 | 0
28 | Fc1ccc(Nc2nccc(-c3c(-c4ccc(Cl)cc4)nn4ncccc34)n2)cc1F [GW829058] | 20 | 19 | 24 | 7 | 0 | 18 | 0 | 12 | 39 | 37
29 | Clc1ccc(-c2cc(-c3c[nH]nc3-c3ccccn3)ccn2)cc1 [GW681251] | 0 | 0 | 43 | 0 | 8 | 16 | 0 | 0 | 2 | 0
30 | C[C@H]1CC[C@@H](C(=O)Nc2ccccc2)CN1c1cc(-c2ccc3c(N)n[nH]c3c2)nc(N)n1 [GSK2283293] | 0 | 0 | 0 | 16 | 0 | 17 | 0 | 0 | 0 | 0
31 | CN1c2ccc(-c3ccc(C(=O)NCCO)cc3)cc2-c2[nH]ncc2S1(=O)=O | 0 | 0 | 14 | 44 | 0 | 12 | 5 | 35 | 13 | 97.2

From publication PMC5540273 (PLoS ONE, 2017)
